Measurements: PubChem BioAssay (EPA / NIEHS)
Results filed as inconclusive are left out. The source made the active and inactive calls. How the source made its calls: active means hit-call score of the fitted dose curve at least 0.9, where 1 is the maximum; inconclusive means response in the unintended direction; inactive means score below 0.9.

Tests used:
[1] = target: human Phosphodiesterase 10 (PDE10), PDE10A (gene 10846) (UniProt Q9Y233); assay: NVS_ENZ_hPDE10: NovaScreen (NVS) Enzymatic Assay for human Phosphodiesterase 10 (PDE10) (AID 2283195)
human Phosphodiesterase 10 (PDE10), PDE10A (gene 10846), sequence (Q9Y233 whole entry, looked up): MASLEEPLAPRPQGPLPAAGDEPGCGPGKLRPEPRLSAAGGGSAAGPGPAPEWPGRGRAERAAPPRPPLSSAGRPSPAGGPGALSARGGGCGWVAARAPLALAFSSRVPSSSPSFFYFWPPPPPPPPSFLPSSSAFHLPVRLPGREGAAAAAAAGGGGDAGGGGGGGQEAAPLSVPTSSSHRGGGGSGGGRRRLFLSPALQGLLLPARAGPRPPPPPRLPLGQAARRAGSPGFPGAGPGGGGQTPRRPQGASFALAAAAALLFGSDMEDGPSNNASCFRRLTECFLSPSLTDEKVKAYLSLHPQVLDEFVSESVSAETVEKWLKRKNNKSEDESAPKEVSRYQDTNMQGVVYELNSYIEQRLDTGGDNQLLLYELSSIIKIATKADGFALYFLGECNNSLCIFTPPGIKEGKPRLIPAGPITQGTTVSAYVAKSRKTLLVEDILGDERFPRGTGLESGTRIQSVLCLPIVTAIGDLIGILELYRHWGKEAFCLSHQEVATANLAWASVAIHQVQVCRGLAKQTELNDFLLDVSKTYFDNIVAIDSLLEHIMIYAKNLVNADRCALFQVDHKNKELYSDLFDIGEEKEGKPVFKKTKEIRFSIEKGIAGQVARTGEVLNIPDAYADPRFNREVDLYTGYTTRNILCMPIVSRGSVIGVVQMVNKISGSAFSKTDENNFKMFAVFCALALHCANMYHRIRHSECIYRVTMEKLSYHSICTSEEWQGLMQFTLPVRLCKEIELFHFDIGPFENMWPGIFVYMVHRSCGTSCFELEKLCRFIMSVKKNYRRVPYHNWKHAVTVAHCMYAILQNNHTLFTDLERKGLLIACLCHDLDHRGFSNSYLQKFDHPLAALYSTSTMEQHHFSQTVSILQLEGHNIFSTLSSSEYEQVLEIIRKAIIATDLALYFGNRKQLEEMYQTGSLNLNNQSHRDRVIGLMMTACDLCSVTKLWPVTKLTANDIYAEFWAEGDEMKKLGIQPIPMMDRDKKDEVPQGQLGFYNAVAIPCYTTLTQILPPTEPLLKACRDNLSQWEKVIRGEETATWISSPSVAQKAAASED
In short: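 Readout is fluorescence intensity following electrophoretic mobility-shift separation, 1 h after dosing of isolated PDE10A protein. Hits meeting a preset threshold at 25 uM went to concentration series (max 50 uM), analysed relative to DMSO.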

[2] = target: human Phosphoinositide 3-kinase alpha (PI3Ka), PIK3CA (gene 5290) (UniProt P42336); assay: NVS_ENZ_hPI3Ka: NovaScreen (NVS) Enzymatic Assay for human Phosphoinositide 3-kinase alpha (PI3Ka) (AID 2283196)
human Phosphoinositide 3-kinase alpha (PI3Ka), PIK3CA (gene 5290), sequence (P42336 whole entry, looked up): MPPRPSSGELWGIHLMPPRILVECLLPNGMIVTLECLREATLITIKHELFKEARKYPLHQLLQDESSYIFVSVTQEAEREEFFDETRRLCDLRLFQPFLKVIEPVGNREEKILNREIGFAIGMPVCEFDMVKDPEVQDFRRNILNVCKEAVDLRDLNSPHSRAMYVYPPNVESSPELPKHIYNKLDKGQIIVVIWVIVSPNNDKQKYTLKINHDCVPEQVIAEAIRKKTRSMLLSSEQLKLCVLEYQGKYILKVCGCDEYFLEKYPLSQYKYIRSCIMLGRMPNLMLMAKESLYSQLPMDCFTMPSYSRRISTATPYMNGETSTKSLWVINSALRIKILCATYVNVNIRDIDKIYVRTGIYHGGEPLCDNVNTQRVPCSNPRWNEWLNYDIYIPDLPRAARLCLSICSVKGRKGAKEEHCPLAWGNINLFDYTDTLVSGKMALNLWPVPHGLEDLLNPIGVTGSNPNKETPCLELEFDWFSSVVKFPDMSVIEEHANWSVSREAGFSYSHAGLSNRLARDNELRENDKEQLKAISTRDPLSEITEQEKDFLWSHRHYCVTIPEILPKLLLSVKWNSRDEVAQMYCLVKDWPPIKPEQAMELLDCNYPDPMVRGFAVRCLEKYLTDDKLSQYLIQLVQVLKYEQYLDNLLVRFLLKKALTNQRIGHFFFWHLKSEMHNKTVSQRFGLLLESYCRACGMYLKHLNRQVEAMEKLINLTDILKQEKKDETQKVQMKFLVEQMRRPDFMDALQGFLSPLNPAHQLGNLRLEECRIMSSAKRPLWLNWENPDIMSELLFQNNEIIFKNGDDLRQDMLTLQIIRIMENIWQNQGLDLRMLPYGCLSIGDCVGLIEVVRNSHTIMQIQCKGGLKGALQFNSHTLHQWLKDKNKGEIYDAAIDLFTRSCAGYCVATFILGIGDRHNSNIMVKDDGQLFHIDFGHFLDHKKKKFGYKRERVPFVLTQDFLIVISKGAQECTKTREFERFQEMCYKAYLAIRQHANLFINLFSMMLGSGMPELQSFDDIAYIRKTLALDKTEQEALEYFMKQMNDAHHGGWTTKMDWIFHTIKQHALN
In short: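 Recombinant human PI3Kα with fluorescent substrate, 1 h, product separated by electrophoretic mobility shift; 25 uM duplicate screen, hits (e.g., 30% inhibition) retested singly up to 50 uM; loss of signal vs DMSO.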

[3] = target: human Protein Tyrosine Phosphatase Non-receptor Type 6 (PTPN6), PTPN6 (gene 5777) (UniProt P29350); assay: NVS_ENZ_hPTPN6: NovaScreen (NVS) Enzymatic Assay for human Protein Tyrosine Phosphatase Non-receptor Type 6 (PTPN6) (AID 2283210)
In short: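 Recombinant human PTPN6 from SF9 cells, enzyme activity followed by fluorescence after mobility-shift separation of substrate and product at 1.33 h. Chemicals first tested at a single 25 uM in duplicate, then confirmed across concentration series; loss of signal relative to DMSO.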

[4] = target: Tyrosine-protein phosphatase non-receptor type 13 (Homo sapiens) (UniProt Q12923); assay: NVS_ENZ_hPTPN13: NovaScreen (NVS) Enzymatic Assay for human Protein Tyrosine Phosphatase Non-receptor Type 13 (PTPN13) (AID 2283205)
Description: (§1) NVS_ENZ_hPTPN13 is a biochemical, single-readout assay that uses extracted gene-proteins in a cell-free assay. Measurements were taken 0.5 hour after chemical dosing in a 384-well plate.NVS_ENZ_hPTPN13 is one of one assay component(s) measured or calculated from the NVS_ENZ_hPTPN13 assay. It is designed to make measurements of enzyme activity, a form of enzyme reporter, as detected with fluorescence intensity signals by Fluorescence and electrophoretic mobility shift technology.Data from the assay component NVS_ENZ_hPTPN13 was analyzed into 1 assay endpoint. This assay endpoint, NVS_ENZ_hPTPN13, was analyzed in the positive analysis fitting direction relative to DMSO as the negative control and baseline of activity. Using a type of enzyme reporter, loss-of-signal activity can be used to understand changes in the enzymatic activity as they relate to the gene PTPN13. Furthermore, this assay endpoint can be referred to as a primary readout, because this assay has produced multiple assay endpoints where this one serves a enzymatic activity function. To generalize the intended target to other relatable targets, this assay endpoint is annotated to the phosphatase intended target family, where the subfamily is non-receptor tyrosine phosphatase. […]

[5] = target: Tyrosine-protein phosphatase non-receptor type 14 (Homo sapiens) (UniProt Q15678); assay: NVS_ENZ_hPTPN14: NovaScreen (NVS) Enzymatic Assay for human Protein Tyrosine Phosphatase Non-receptor Type 14 (PTPN14) (AID 2283206)
Tyrosine-protein phosphatase non-receptor type 14 (Homo sapiens), sequence (Q15678 whole entry, looked up): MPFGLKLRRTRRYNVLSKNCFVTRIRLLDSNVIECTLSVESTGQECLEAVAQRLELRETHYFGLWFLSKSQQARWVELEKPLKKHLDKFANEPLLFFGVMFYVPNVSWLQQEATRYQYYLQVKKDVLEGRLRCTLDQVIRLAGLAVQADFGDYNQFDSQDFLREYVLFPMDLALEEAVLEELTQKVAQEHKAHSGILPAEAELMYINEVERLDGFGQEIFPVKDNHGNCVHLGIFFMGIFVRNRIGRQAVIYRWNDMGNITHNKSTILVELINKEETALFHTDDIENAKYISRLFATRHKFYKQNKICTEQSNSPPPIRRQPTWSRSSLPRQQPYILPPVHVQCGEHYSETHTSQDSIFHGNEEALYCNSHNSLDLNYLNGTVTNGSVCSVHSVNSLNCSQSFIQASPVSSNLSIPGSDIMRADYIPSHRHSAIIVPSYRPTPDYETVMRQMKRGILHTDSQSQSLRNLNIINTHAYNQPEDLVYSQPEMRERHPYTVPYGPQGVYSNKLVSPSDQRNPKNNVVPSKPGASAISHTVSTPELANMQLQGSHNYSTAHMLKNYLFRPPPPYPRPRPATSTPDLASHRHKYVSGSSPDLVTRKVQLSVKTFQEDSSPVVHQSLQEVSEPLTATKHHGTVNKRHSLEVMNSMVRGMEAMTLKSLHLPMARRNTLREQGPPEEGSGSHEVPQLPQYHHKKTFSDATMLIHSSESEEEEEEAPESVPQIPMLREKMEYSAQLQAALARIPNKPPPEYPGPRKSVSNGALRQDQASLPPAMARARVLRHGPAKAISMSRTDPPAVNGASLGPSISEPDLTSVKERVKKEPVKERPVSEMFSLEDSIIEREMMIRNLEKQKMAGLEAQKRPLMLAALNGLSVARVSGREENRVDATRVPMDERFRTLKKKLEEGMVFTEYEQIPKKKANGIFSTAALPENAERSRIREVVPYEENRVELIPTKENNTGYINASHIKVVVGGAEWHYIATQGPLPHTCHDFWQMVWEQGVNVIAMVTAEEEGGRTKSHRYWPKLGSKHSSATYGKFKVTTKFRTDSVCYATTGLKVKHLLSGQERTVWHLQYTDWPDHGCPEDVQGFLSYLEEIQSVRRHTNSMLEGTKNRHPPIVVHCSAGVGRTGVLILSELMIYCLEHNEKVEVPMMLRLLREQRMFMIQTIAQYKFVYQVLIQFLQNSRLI
In short: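 Fluorescent substrate turnover by recombinant human PTPN14 was measured 0.5 h after compound addition, with substrate and product separated by mobility shift. Single-point screening at 25 uM, then concentration-response up to 50 uM for chemicals meeting threshold (e.g., 30% inhibition).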

[6] = target: human Protein Tyrosine Phosphatase Receptor Type F (PTPRF), PTPRF (gene 5792) (UniProt P10586); assay: NVS_ENZ_hPTPRF: NovaScreen (NVS) Enzymatic Assay for human Protein Tyrosine Phosphatase Receptor Type F (PTPRF) (AID 2283213)
Description: as §1, with “NVS_ENZ_hPTPRF” for “NVS_ENZ_hPTPN13”, “1” for “0.5”, “plate.NVS_ENZ_hPTPRF” for “plate.NVS_ENZ_hPTPN13”, “NVS_ENZ_hPTPRF,” for “NVS_ENZ_hPTPN13,”, “PTPRF.” for “PTPN13.”, “receptor” for “non-receptor”

[7] = target: human Protein Tyrosine Phosphatase Receptor Type M (PTPRM), PTPRM (gene 5797) (UniProt P28827); assay: NVS_ENZ_hPTPRM: NovaScreen (NVS) Enzymatic Assay for human Protein Tyrosine Phosphatase Receptor Type M (PTPRM) (AID 2283215)
human Protein Tyrosine Phosphatase Receptor Type M (PTPRM), PTPRM (gene 5797), sequence (P28827 whole entry, looked up): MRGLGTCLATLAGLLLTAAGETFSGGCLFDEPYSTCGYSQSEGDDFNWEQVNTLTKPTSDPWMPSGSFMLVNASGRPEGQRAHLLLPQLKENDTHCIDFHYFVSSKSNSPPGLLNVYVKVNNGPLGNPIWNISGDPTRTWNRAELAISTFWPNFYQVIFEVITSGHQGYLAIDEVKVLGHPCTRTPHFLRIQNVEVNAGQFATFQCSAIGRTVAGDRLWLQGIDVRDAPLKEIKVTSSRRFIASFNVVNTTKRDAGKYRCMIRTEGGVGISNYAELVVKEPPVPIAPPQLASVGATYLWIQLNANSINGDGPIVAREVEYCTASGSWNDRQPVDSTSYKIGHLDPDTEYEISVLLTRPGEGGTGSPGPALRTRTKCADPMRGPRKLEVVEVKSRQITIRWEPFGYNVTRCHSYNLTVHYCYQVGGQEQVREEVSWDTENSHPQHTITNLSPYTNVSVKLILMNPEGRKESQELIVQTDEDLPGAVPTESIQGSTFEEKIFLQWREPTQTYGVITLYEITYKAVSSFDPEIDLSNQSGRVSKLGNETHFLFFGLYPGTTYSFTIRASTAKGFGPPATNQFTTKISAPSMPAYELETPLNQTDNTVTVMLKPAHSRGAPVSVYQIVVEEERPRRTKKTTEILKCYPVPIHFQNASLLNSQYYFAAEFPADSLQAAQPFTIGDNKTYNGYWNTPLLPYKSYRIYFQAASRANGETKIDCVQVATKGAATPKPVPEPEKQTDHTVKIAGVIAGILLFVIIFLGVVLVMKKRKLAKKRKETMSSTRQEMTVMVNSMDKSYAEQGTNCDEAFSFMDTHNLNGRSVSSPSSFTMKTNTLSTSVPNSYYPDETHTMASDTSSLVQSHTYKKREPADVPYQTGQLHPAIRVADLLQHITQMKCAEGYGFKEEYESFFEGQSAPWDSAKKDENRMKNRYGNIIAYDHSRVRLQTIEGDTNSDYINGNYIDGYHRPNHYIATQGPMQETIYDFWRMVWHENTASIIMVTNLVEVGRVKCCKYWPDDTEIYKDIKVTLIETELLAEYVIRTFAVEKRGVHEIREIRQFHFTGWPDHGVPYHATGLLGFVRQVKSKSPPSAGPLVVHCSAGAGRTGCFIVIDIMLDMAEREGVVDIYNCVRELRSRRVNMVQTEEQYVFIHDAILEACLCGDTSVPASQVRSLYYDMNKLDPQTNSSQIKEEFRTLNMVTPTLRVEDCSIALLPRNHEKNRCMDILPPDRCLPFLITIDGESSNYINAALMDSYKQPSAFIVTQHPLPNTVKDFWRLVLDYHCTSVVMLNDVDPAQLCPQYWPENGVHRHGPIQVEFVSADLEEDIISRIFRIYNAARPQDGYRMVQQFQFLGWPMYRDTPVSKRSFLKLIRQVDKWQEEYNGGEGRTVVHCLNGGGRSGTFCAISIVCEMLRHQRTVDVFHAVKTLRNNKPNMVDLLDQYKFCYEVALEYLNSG
Description: NVS_ENZ_hPTPRM is a biochemical, single-readout assay that uses extracted gene-proteins in a cell-free assay. Measurements were taken 1.33 hours after chemical dosing in a 384-well plate.NVS_ENZ_hPTPRM is one of one assay component(s) measured or calculated from the NVS_ENZ_hPTPRM assay. It is designed to make measurements of enzyme activity, a form of enzyme reporter, as detected with fluorescence intensity signals by Fluorescence and electrophoretic mobility shift technology.Data from the assay component NVS_ENZ_hPTPRM was analyzed into 1 assay endpoint. This assay endpoint, NVS_ENZ_hPTPRM, was analyzed in the positive analysis fitting direction relative to DMSO as the negative control and baseline of activity. Using a type of enzyme reporter, loss-of-signal activity can be used to understand changes in the enzymatic activity as they relate to the gene PTPRM. Furthermore, this assay endpoint can be referred to as a primary readout, because this assay has produced multiple assay endpoints where this one serves a enzymatic activity function. To generalize the intended target to other relatable targets, this assay endpoint is annotated to the phosphatase intended target family, where the subfamily is receptor tyrosine phosphatase.
Binding assays used specific radioligands (tritiated, iodinated) with non-radioactive competitive displacement ligands in agonist or antagonist protocols (as indicated) and various reference compounds and inhibitors to titrate specific binding to receptors and transporters. Most enzyme assays (CYPs, kinases, phosphatases, proteases, HDACs) used recombinant protein and specific substrates (fluorescence mostly, some colorimetric and radioactive) and inhibitors, followed by a biochemical separation of substrate and product. All assays for the biochemical HTS were initially run in duplicate at a single concentration (10 uM for CYP450 assays and 25 uM for all others). […] Each assay was run with positive and negative controls, and concurrent controls on every plate. […]

[8] = target: human Protein Tyrosine Phosphatase Non-receptor Type 1 (PTPN1), PTPN1 (gene 5770) (UniProt P18031); assay: NVS_ENZ_hPTPN1: NovaScreen (NVS) Enzymatic Assay for human Protein Tyrosine Phosphatase Non-receptor Type 1 (PTPN1) (AID 2283201)
In short: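 Chemicals were first tested in duplicate at 25 uM, and those passing threshold went on to singleton concentration series topping at 50 uM. Recombinant enzyme, specific substrate, product separated by mobility shift, fluorescence read at 1.33 h; activity loss relative to DMSO.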

[9] = target: Tyrosine-protein phosphatase non-receptor type 11 (Homo sapiens) (UniProt Q06124); assay: NVS_ENZ_hPTPN11: NovaScreen (NVS) Enzymatic Assay for human Protein Tyrosine Phosphatase Non-receptor Type 11 (PTPN11) (AID 2283202)
In short: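 Compounds first tested in duplicate at 25 uM; those reaching ~30% inhibition rerun in singleton concentration-response, top 50 uM. Phosphatase activity measured after 0.5 h by fluorescence with mobility-shift separation, relative to DMSO.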

[10] = target: human Sirtuin 2 (SIRT2), SIRT2 (gene 22933) (UniProt Q8IXJ6); assay: NVS_ENZ_hSIRT2: NovaScreen (NVS) Enzymatic Assay for human Sirtuin 2 (SIRT2) (AID 2283217)
In short: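 Single-point duplicate screen at 25 uM, then concentration-response (max 50 uM) for chemicals passing threshold. Enzyme activity of recombinant human SIRT2 measured after 1 hr by fluorescence with mobility-shift separation of product; DMSO baseline.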

Q: Which AC50 [1] does the source give for OCCCO here?
A: 16.1 µM (active)

Q: With O=C1OC2(c3ccc(O)cc3Oc3cc(O)ccc32)c2ccccc21 as the molecule, how does the outcome [2] read?
A: inactive

Q: For CCO[Si](CCC#N)(OCC)OCC, which outcome [1] is on record?
A: inactive

Q: Which outcome [1] does the source give for CC(O)COCC(C)O (configuration not stated) here?
A: inactive

Q: How did the outcome [1] turn out when N#CCCNCCC#N was run?
A: inactive

Q: With Cc1ccc(C(C)(C)O)cc1 as the molecule, how does the AC50 [2] read?
A: 25 µM (active)

Q: For CCC(CC)CO, which outcome [1] is on record?
A: inactive

Q: With CCCCOCCOCCO as the molecule, how does the outcome [3] read?
A: inactive

Q: With CC/C(=C(\c1ccccc1)c1ccc(OCCN(C)C)cc1)c1ccccc1 as the molecule, how does the AC50 [1] read?
A: 22.9 µM (active)

Q: What about the AC50 [2] of the same molecule?
A: 16.1 µM (active)

Q: What about the AC50 [4] of the same molecule?
A: 12.1 µM (active)

Q: And the outcome [5]?
A: inactive

Q: What about the outcome [6] of the same molecule?
A: inactive

Q: And the AC50 [7]?
A: 13.9 µM (active)

Q: For CC1(C)[C@H](C=C(Cl)Cl)[C@H]1C(=O)OCc1cccc(Oc2ccccc2)c1, which AC50 [1] is on record?
A: 25 µM (active)

Q: With COc1ccccc1NC(=O)CC(C)=O as the molecule, how does the AC50 [1] read?
A: 7.87 µM (active)

Q: With Brc1cc(Br)cc(Br)c1 as the molecule, how does the outcome [1] read?
A: inactive

Q: Which outcome [7] does the source give for C[C@]12CC[C@@H]3c4ccc(O)cc4CC[C@H]3[C@@H]1CC[C@@H]2O here?
A: inactive

Q: Which outcome [2] does the source give for C=CC(=O)OCC(CO)(COC(=O)C=C)COC(=O)C=C here?
A: inactive

Q: How did the outcome [2] turn out when N#CCCCC(C#N)CCC#N (configuration not stated) was run?
A: inactive

Q: For C=CC(=O)OCCCCCC, which outcome [2] is on record?
A: inactive

Q: What does the source list for O=C(c1ccc(OCCN2CCCCC2)cc1)c1c(-c2ccc(O)cc2)sc2cc(O)ccc12?
A: AC50 [1]: 25 µM (active); AC50 [8]: 5.48 µM (active); AC50 [9]: 28 µM (active); AC50 [4]: 30.9 µM (active); outcome [5]: inactive; AC50 [7]: 37.9 µM (active); outcome [10]: inactive

Q: What does the source list for CCCCCCOC(C)=O?
A: outcome [1]: inactive; outcome [2]: inactive

Q: For S=c1[nH][nH]c(=S)s1, which outcome [1] is on record?
A: inactive

Q: What about the outcome [2] of the same molecule?
A: inactive

Q: Which outcome [1] does the source give for CC(C)(C)c1cc(CCC(=O)OCCSCCOC(=O)CCc2cc(C(C)(C)C)c(O)c(C(C)(C)C)c2)cc(C(C)(C)C)c1O here?
A: inactive

Q: Which outcome [2] does the source give for CCOC(=O)C(=O)OCC here?
A: inactive

Q: With CCOC(=O)CCCCCCCCC(=O)OCC as the molecule, how does the outcome [1] read?
A: inactive

Q: How did the outcome [2] turn out when CC(C)Cc1ccccc1 was run?
A: inactive

Q: For CC(CO)c1ccccc1 (configuration not stated), which outcome [2] is on record?
A: inactive
